JMJD2A Tudor = blocks the human JMJD2A Tudor domain | O75164 | AlphaScreen JMJD2A-Tudor / H3K4me3 peptide binding | Potency, µM (series often up to 114 µM), for inactives: at the highest dose activity change, negative = inhibition, hits mostly inhibitors | 4.4% of 390,000 active | AID 504339; further: potency means the concentration at half of the fitted maximal effect; on the % scale 0 is the no-effect control and ±100 the full control effect; nearly all actives have a fitted effect of over 50% in size
G9a block = inhibitors of human histone lysine methyltransferase G9a; 8.8% of 350,000 active; Potency, µM (doses to about 102 µM), without a hit: top-dose activity, negative = inhibition, most hits filed as inhibitors; Q96KQ7; G9a H3K9 monomethylation, AlphaScreen, 2 h; further: potency means the concentration at half of the fitted maximal effect; on the % scale 0 is the no-effect control and ±100 the full control effect; nearly all actives have a fitted effect of over 75% in size
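AlphaScreen read-out: biotin-H3K9 peptide (500 nM) methylation by 20 nM enzyme with 20 uM SAM, 2 h at room temperature after 15 min compound preincubation; anti-monomethyl H3K9 antibody plus donor/acceptor beads, 10 min dark.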
L3MBTL1 inh = inhibitors of human L3MBTL1. AID 485360. 0.66% of 230,000 active. Q9Y468. Potency, µM (titrated, usually from 57.1 µM), without a hit: at the top dose activity, negative = inhibition, hits mostly inhibitors. AlphaScreen L3MBTL1–H3K9me1 peptide binding; further: potency means the concentration at half of the fitted maximal effect; on the % scale 0 is the no-effect control and ±100 the full control effect; nearly all actives have a fitted effect of over 60% in size
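First, the protein-peptide complex forms for 30 min at room temperature (L3MBTL1 50 nM, biotinylated H3K9me1 peptide 75 nM). Next, compounds are pin-transferred and incubated 30 min. Finally, AlphaScreen beads are added and read after 30 min.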
HP1b binding inh = blocks HP1-beta chromodomain binding to methylated histone tails. AlphaScreen HP1-beta / biotin-H3K9me3 peptide binding. P83916. 0.56% of 390,000 active. AID 540317. Potency, µM (titrated, usually from 114 µM), inactives show at the top dose activity change, negative = inhibition, usual class: inhibitors; further: potency means the concentration at half of the fitted maximal effect; nearly all actives have a fitted effect of over 70% in size
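AlphaScreen: HP1-beta (50 nM) preformed 30 min with biotin-H3(1-18)K9me3 peptide (50 nM) in PBS pH 7.4, 0.01% Tween-20. Compound added for 30 min at RT, then streptavidin donor/nickel chelate acceptor beads (10 ug/mL) for 30 min.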
BAZ2B block = inhibitors of human BAZ2B bromodomain; Potency, µM (doses to about 114 µM), inactives show at the highest dose activity change, negative = inhibition, most hits filed as inhibitors; 4.4% of 360,000 active; Q9UIF8; AID 504333; AlphaScreen BAZ2B-H3K14Ac peptide displacement; further: potency means the concentration at half of the fitted maximal effect; on the % scale 0 is the no-effect control and ±100 the full control effect; nearly all actives have a fitted effect of over 60% in size
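AlphaScreen luminescence quantifies BAZ2B engagement of H3K14Ac peptide; the protein and biotinylated peptide are both at 50 nM final, buffer PBS pH 7.4 with 0.01% Tween-20, all steps at room temperature.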
PI5P4Ka inh = blocks human PI5P4K alpha kinase activity; P48426; 1.2% of 330,000 active; PI5P4Kalpha enzyme, ADP-Glo luminescence, 60 min; hits give low values; max response, %; active means max response of -50% or lower; inconclusive means between -30% and -50%; inactive means -30% or higher; further: value at the top dose of about 77 µM; on the % scale 0 is the no-effect control and ±100 the full control effect
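Compounds were pin-transferred onto PI5P4Kalpha and substrate in HEPES pH 7.4 buffer with EGTA, CHAPS and 5% DMSO. ATP (5 microM final) started the reaction, which ran 60 minutes at room temperature before ADP-Glo detection.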
An asterisk follows results filed as active; ? = inconclusive; . = not tested or not shown; [ ] = remark or other dose. This is a sample that favours compounds with a hit; in the whole collection about 11% have one here. Unless noted, the call rests on the fitted dose curve; in most records, active means well fitted inhibition curve with a large enough effect; inconclusive means small, poorly fitted or top-dose-only effect; inactive means no such curve, though single readings can be large or run the other way.

SMILES	JMJD2A Tudor	G9a block	L3MBTL1 inh	HP1b binding inh	BAZ2B block	PI5P4Ka inh
CC1CN2C(c3ccc(Cl)cc3)=CSC2=N1 (stereo not given)	-24%	45µM*	-2%	17%	-5%	1
CC1CCN(c2nc3ccc(C(=O)N4CCN(Cc5ccccc5)CC4)cc3s2)CC1	?	71µM*	.	2%	-9%	-1
COC(=O)c1ccc(C2Nc3cccc4cccc(c34)N2)cc1	20µM*	28µM*	?	45µM*	35µM*	?
COc1ccc(-c2c3c(=O)n(C)c(=O)n(C)c3cn2-c2ccccc2O)cc1	3%[11.4 µM]	?	-21%	-8%	?	2
CCOC(=O)N1CCC(NC(=O)C2CCN(C(=O)N3CCOc4ccccc43)CC2)CC1	100µM*	0%[12.7 µM]	.	3%	30%	0
COc1ccc(S(=O)(=O)N2CCN(C(=O)CCc3c[nH]c4ccccc34)CC2)cc1	-13%	15%[12.7 µM]	-3%	19%	-4%	4
CC(=O)C1=C(c2ccccc2)OC(N)=C(C#N)C1c1ccccc1C (stereo not given)	-22%	?	-1%	4%	-24%	11
Cc1ccc(CNC(=O)CCS(=O)(=O)c2ccc(Br)cc2)cc1	18µM*	8.9µM*	.	7.1µM*	?	-1
Oc1ccc(Cl)cc1C1=NNC(c2cc(Br)cc3c2OCOC3)C1 (stereo not given)	-31%	-41%	-14%	33%	-31%	-2
COc1ccc(-c2nn(-c3ccccc3)cc2C(=O)Nc2nccs2)cc1	-23%	-32%	.	18%	-11%	12
CN1Cc2c(N3CCOCC3)nc3sc(C(=O)c4ccccc4)c(N)c3c2CC1(C)C	45µM*	50µM*	-11%	-11%	?	-3
CC1CCCN(C(=O)CN2CCN(C(=O)c3ccco3)CC2)C1 (stereo not given)	-3%	25µM*	0%	34%	-6%	3
CC1(C)CC(=O)C2=C(C1)Nc1ccccc1N=C2	.	8.9µM*	3%	.	-30%	.
CCOc1ccc2c(c1)c(=O)c(C(=O)c1ccc(CC)cc1)cn2CC(=O)Nc1ccccc1C	-20%	3%[59 µM]	.	16%	-36%	.
CC1CCCC(C)N1C(=O)COC(=O)CSc1ccc(C(N)=O)cc1[N+](=O)[O-] (stereo not given)	-22%	45µM*	8%	-4%	1%	-6
Cc1ccc(-n2nc3cc(C)c(NC(=O)COc4ccccc4)cc3n2)cc1	-17%	-3%[59 µM]	.	37%	-2%	.
Clc1cccc(CSc2nncn3c2cc2sccc23)c1	-1%	0%[59 µM]	.	41%	-19%	.
Cc1cccc(CCNC(=O)CC2C(=O)NCCN2Cc2ccccc2C)n1 (stereo not given)	-13%	50µM*	.	43%	8%	8
COc1ccc2c(c1OC)C(=O)OC2Nc1nc(-c2cc3cc([N+](=O)[O-])ccc3oc2=O)cs1 (stereo not given)	-11%	-17%[59 µM]	2%	-9%	2%	-15
O=C1OC(c2ccco2)=N/C1=C\c1ccc(-c2cccc(C(F)(F)F)c2)o1	-32%	?	-12%	11%	?	-8
O=C1CCN(CCc2ccccc2)CCN1C(CSc1ccc(Br)cc1)Cc1ccccc1 (stereo not given)	-36%	.	.	14%	.	.
CC1CCC/C(=N\NS(=O)(=O)c2ccccc2)C1 (stereo not given)	-3%[11.4 µM]	32µM*	-3%	21%	1%	-10
CCCCC(=O)NC(c1ccc(C(C)C)cc1)c1ccc2cccnc2c1O (stereo not given)	-15%	34%[59 µM]	0%	54%	-10%	1
Cc1cccc(NC(=S)Nc2ccc(N3CCOCC3)cc2)c1C	4%[57.1 µM]	40µM*	-2%	3%	-30%	21
